PubChem BioAssay (EPA / NIEHS)
Calls of active or inactive are those of the source. Rule for the calls: active = hit-call score of the fitted dose curve at least 0.9, where 1 is the maximum; inactive = score below 0.9.

What was measured:
Details in all cases: mRNA level, 48 h; actives raise or lower the signal
[1] = read-out: JUN Transcription Factor, JUN (gene 3725); experiment: LTEA_HepaRG_JUN: Life Technologies and Expression Analysis (LTEA) Assay for JUN Transcription Factor using HepaRG (AID 2283513)
Summary of the method: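 Gene-expression endpoint: JUN mRNA (qRT-PCR, normalized to three reference genes) in HepaRG cultures treated 48 h with chemicals, duplicate wells, 100 uM maximum with half-log dilutions; bidirectional fitting relative to 0.5% DMSO.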

[2] = read-out: Lipase C (LIPC), LIPC (gene 3990); experiment: LTEA_HepaRG_LIPC: Life Technologies and Expression Analysis (LTEA) Assay for Lipase C (LIPC) using HepaRG (AID 2283514)
Summary of the method: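 HepaRG, 48 h exposure, 8-pt half-log series from 100 uM in 0.5% DMSO, duplicates. Readout: LIPC mRNA by Fluidigm qRT-PCR, housekeeping-normalized (ACTB/GAPDH/POLR2A). Gain or loss fitted bidirectionally against DMSO baseline.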

[3] = read-out: Lipoprotein lipase (LPL), LPL (gene 4023); experiment: LTEA_HepaRG_LPL: Life Technologies and Expression Analysis (LTEA) Assay for Lipoprotein lipase (LPL) using HepaRG (AID 2283515)
Summary of the method: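 HepaRG, 48 h exposure, 8-pt half-log dilutions from 100 uM, 0.5% DMSO vehicle, duplicates; qRT-PCR (Fluidigm array) of LPL mRNA vs housekeeping genes; bidirectional curve fit relative to DMSO baseline.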

[4] = read-out: MicroRNA 122 (MIR122), gene 406906; experiment: LTEA_HepaRG_MIR122: Life Technologies and Expression Analysis (LTEA) Assay for MicroRNA 122 (MIR122) using HepaRG (AID 2283516); note: the transcript read is the microRNA miR-122
Summary of the method: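 Changes in transcript abundance, up or down relative to 0.5% DMSO vehicle, were scored after 48 h chemical treatment of HepaRG cells (maximum 100 uM). Quantification used TaqMan qRT-PCR normalized to housekeeping genes.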

[5] = read-out: matrix metalloproteinase-10 (MMP10), MMP10 (gene 4319); experiment: LTEA_HepaRG_MMP10: Life Technologies and Expression Analysis (LTEA) Assay for matrix metalloproteinase-10 (MMP10) using HepaRG (AID 2283517)
Summary of the method: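 Transcript levels come from Fluidigm qRT-PCR normalized to three housekeeping genes, with curves fitted bidirectionally against 0.5% DMSO. Human HepaRG cells were dosed for 48 hours at concentrations up to 100 uM.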

MYC, MYC (gene 4609) = experiment: LTEA_HepaRG_MYC: Life Technologies and Expression Analysis (LTEA) Assay for MYC using HepaRG (AID 2283518)
Summary of the method: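 MYC transcript changes, up or down relative to 0.5% DMSO, from TaqMan qRT-PCR normalized to three housekeeping genes. Human HepaRG cultures received chemicals for 48 h at eight half-log concentrations up to 100 uM, in duplicate.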

[6] = read-out: matrix metalloproteinase-3 (MMP3), MMP3 (gene 4314); experiment: LTEA_HepaRG_MMP3: Life Technologies and Expression Analysis (LTEA) Assay for matrix metalloproteinase-3 (MMP3) using HepaRG (AID 2283519)
Summary of the method: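 qRT-PCR read-out of MMP3 mRNA (normalised to three housekeeping genes) in HepaRG liver cells after 48 h chemical exposure; 8-point half-log series, top 100 uM, 0.5% DMSO vehicle. Bidirectional curve fitting against DMSO baseline.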

[7] = read-out: Paternally Expressed 10 (PEG10), PEG10 (gene 23089); experiment: LTEA_HepaRG_PEG10: Life Technologies and Expression Analysis (LTEA) Assay for Paternally Expressed 10 (PEG10) using HepaRG (AID 2283520);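 for AC50: PEG10 transcript by qRT-PCR normalised to ACTB GAPDH and POLR2A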
Summary of the method: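 After 48 h exposure of differentiated HepaRG cells (0.5% DMSO vehicle, eight concentrations up to 100 uM, duplicates), PEG10 mRNA was measured by TaqMan qRT-PCR. Values were normalised to endogenous control genes and analysed bidirectionally against vehicle.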

[8] = read-out: Nuclear factor NF-kappa-B p105 subunit (Homo sapiens) (UniProt P19838); experiment: LTEA_HepaRG_NFKB1: Life Technologies and Expression Analysis (LTEA) Assay for Nuclear Factor Kappa B Subunit 1 (NFKB1) using HepaRG (AID 2283521);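 note: TaqMan qRT-PCR transcript normalised to ACTB GAPDH and POLR2A housekeeping genes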
Summary of the method: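 Differentiated human HepaRG cells were exposed for 48 h in serum-free induction medium to eight concentrations (top 100 uM, half-log steps, 0.5% DMSO), in duplicate. NFKB1 mRNA was measured by TaqMan qRT-PCR, normalized to ACTB/GAPDH/POLR2A, and fitted bidirectionally against DMSO.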

[9] = read-out: Protein phosphatase 2A (PPP2R4), PTPA (gene 5524); experiment: LTEA_HepaRG_PPP2R4: Life Technologies and Expression Analysis (LTEA) Assay for Protein phosphatase 2A (PPP2R4) using HepaRG (AID 2283522)
Summary of the method: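 Using HepaRG cultures maintained in 0.5% DMSO, chemicals are tested 48 h at up to 100 uM in duplicate. Induction or suppression of PPP2R4 mRNA, measured by qRT-PCR, is fitted bidirectionally against the vehicle baseline.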

[10] = read-out: solute carrier (SLC22A1), SLC22A1 (gene 6580); experiment: LTEA_HepaRG_SLC22A1: Life Technologies and Expression Analysis (LTEA) Assay for solute carrier (SLC22A1) using HepaRG (AID 2283524)
Summary of the method: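 qRT-PCR readout (TaqMan, Fluidigm arrays) of SLC22A1 transcript, normalized to three housekeeping genes; bidirectional curve fit relative to 0.5% DMSO vehicle. Differentiated human HepaRG cells, 48 h chemical exposure, top concentration 100 uM, half-log steps, eight points.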

[11] = read-out: Pyruvate Dehydrogenase Kinase 4 (PDK4), PDK4 (gene 5166); experiment: LTEA_HepaRG_PDK4: Life Technologies and Expression Analysis (LTEA) Assay for Pyruvate Dehydrogenase Kinase 4 (PDK4) using HepaRG (AID 2283525)
Summary of the method: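 HepaRG (human liver line), 48 h chemical exposure, 8-pt half-log CRC top 100 uM, 0.5% DMSO vehicle, duplicates. Readout: TaqMan qRT-PCR of PDK4 mRNA, housekeeping-normalized; gain/loss fit relative to DMSO baseline.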

[12] = read-out: NAD(P)H dehydrogenase [quinone] 1 (NQO1), NQO1 (gene 1728); experiment: LTEA_HepaRG_NQO1: Life Technologies and Expression Analysis (LTEA) Assay for NAD(P)H dehydrogenase [quinone] 1 (NQO1) using HepaRG (AID 2283526)
Summary of the method: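 In this assay, gene expression is read by qRT-PCR after 48 h exposure of HepaRG cells to eight concentrations (max 100 uM, half-log) in 0.5% DMSO. Each chemical runs in duplicate, and activity is scored relative to vehicle.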

[13] = read-out: Nuclear factor erythroid 2-related factor 2 (Homo sapiens) (UniProt Q16236); experiment: LTEA_HepaRG_NFE2L2: Life Technologies and Expression Analysis (LTEA) Assay for Nuclear factor erythroid 2-related factor 2 (NFE2L2) Transcription Factor using HepaRG (AID 2283527)
Summary of the method: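 HepaRG, 48 h dosing, 8-pt half-log series from 100 uM in 0.5% DMSO, duplicates. Read-out: NFE2L2 mRNA by qRT-PCR (ACTB/GAPDH/POLR2A normalization). Bidirectional curve fit vs DMSO baseline.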

[14] = read-out: succinate dehydrogenase complex iron sulfur subunit B (SDHB), SDHB (gene 6390); experiment: LTEA_HepaRG_SDHB: Life Technologies and Expression Analysis (LTEA) Assay for succinate dehydrogenase complex iron sulfur subunit B (SDHB) using HepaRG (AID 2283528)
Summary of the method: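 HepaRG, 48 h exposure, 8-pt half-log series from 100 uM in 0.5% DMSO, duplicates. Readout: SDHB mRNA by Fluidigm qRT-PCR vs housekeeping genes; bidirectional fit relative to DMSO.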

[15] = read-out: solute carrier (SLCO1B1), SLCO1B1 (gene 10599); experiment: LTEA_HepaRG_SLCO1B1: Life Technologies and Expression Analysis (LTEA) Assay for solute carrier (SLCO1B1) using HepaRG (AID 2283530)
Summary of the method: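 SLCO1B1 transcript levels were quantified by TaqMan qRT-PCR using three housekeeping genes for normalization. This followed 48 h chemical exposure (100 uM top, half-log, 8 points, 0.5% DMSO) of HepaRG liver cells, with gain or loss fitted relative to DMSO.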

[16] = read-out: sulfotransferase 2A1 (SULT2A1), SULT2A1 (gene 6822); experiment: LTEA_HepaRG_SULT2A1: Life Technologies and Expression Analysis (LTEA) Assay for sulfotransferase 2A1 (SULT2A1) using HepaRG (AID 2283531)
Summary of the method: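 Expression change of SULT2A1, by qRT-PCR with three housekeeping-gene normalization, was scored bidirectionally versus DMSO. Cells: differentiated HepaRG, dosed in duplicate for 48 h across 8 points, highest 100 µM, half-log dilution, 0.5% DMSO.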

[17] = read-out: Transforming Growth Factor (TGFA), TGFA (gene 7039); experiment: LTEA_HepaRG_TGFA: Life Technologies and Expression Analysis (LTEA) Assay for Transforming Growth Factor (TGFA) using HepaRG (AID 2283532)
Summary of the method: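 qRT-PCR read-out of TGFA transcript, normalized to three housekeeping genes, fitted bidirectionally against 0.5% DMSO baseline. Human HepaRG cultures received chemicals for 48 h at eight half-log concentrations, top 100 uM.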

[18] = read-out: Signal transducer and activator of transcription 3 (Homo sapiens) (UniProt P40763); experiment: LTEA_HepaRG_STAT3: Life Technologies and Expression Analysis (LTEA) Assay for Signal transducer and activator of transcription (STAT3) using HepaRG (AID 2283529)
Summary of the method: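 HepaRG, 48 h exposure, 8-pt half-log series (top 100 uM), 0.5% DMSO vehicle, duplicates. Readout: STAT3 transcript by Fluidigm qRT-PCR, housekeeping-normalized; bidirectional fit vs DMSO baseline.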

[19] = read-out: Phosphatase and tensin (PTEN), PTEN (gene 5728); experiment: LTEA_HepaRG_PTEN: Life Technologies and Expression Analysis (LTEA) Assay for Phosphatase and tensin (PTEN) using HepaRG (AID 2283523)
Summary of the method: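 HepaRG, 48 h exposure, 8-pt half-log series from 100 uM top, 0.5% DMSO vehicle, duplicates. Readout: Fluidigm qRT-PCR of PTEN transcript; housekeeping normalization (ACTB, GAPDH, POLR2A). Gain or loss fitted relative to DMSO baseline.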

Measured: AC50

Chain of Nuclear factor NF-kappa-B p105 subunit (Homo sapiens) (P19838 whole entry, looked up): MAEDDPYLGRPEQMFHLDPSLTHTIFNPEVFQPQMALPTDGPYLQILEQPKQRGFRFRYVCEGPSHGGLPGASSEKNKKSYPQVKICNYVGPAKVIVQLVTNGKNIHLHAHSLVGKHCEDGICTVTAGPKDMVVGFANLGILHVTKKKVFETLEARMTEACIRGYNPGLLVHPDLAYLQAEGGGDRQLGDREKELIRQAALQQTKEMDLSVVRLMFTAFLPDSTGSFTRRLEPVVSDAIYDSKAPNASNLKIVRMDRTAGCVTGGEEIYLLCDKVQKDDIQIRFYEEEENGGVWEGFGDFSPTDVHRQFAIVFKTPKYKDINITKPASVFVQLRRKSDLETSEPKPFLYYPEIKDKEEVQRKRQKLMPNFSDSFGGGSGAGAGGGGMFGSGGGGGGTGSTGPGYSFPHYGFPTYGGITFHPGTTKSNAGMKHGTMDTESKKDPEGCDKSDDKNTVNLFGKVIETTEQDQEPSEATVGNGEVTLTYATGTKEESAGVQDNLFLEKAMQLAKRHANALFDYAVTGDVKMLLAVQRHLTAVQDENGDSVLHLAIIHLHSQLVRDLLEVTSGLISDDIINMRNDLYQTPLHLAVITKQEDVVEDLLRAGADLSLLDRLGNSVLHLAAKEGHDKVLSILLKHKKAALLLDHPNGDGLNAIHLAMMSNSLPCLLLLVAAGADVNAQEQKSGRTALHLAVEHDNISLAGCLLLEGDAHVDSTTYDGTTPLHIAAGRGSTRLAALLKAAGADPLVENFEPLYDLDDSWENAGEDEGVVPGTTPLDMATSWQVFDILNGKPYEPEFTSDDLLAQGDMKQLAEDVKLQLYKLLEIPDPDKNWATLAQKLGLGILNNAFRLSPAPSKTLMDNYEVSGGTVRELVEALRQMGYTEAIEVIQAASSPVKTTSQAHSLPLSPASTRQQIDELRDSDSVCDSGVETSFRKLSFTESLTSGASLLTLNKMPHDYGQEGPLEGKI
Chain of Nuclear factor erythroid 2-related factor 2 (Homo sapiens) (Q16236 whole entry, looked up): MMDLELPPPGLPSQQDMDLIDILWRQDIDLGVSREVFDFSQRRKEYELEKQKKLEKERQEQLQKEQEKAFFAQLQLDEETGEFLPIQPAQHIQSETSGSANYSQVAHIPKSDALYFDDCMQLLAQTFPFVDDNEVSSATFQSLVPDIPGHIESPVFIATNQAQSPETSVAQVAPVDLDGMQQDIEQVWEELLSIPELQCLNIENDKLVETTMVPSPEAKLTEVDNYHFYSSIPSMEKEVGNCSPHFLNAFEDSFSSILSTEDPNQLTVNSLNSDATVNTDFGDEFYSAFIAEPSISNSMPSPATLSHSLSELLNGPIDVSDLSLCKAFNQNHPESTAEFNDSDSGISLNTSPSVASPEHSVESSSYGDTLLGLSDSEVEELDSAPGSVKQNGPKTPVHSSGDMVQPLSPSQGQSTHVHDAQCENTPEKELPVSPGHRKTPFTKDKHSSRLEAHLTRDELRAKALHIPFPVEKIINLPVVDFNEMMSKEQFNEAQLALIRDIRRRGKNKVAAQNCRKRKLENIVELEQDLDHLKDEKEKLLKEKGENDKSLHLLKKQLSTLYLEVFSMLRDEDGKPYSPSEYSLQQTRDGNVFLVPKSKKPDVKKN
Chain of Signal transducer and activator of transcription 3 (Homo sapiens) (P40763 whole entry, looked up): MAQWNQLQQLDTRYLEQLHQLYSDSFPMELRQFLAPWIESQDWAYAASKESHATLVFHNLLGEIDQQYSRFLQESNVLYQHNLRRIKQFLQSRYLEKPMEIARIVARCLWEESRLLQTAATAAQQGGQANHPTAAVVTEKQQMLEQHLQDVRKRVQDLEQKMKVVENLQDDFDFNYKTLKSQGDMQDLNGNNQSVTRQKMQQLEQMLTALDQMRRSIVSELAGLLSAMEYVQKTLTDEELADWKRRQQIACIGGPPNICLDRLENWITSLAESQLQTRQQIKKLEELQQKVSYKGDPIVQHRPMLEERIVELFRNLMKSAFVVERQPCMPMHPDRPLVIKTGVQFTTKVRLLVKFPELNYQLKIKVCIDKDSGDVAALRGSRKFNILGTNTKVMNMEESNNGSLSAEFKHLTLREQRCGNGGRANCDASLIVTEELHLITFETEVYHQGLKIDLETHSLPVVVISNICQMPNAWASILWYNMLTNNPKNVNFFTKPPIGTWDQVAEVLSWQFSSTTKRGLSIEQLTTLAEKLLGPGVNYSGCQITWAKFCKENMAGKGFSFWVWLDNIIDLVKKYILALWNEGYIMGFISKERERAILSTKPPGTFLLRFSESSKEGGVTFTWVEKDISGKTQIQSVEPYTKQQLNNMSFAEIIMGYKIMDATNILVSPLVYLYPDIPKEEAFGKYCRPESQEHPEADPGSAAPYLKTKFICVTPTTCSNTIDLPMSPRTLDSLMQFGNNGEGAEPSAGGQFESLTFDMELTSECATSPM

COc1nc(NC(C)C)nc(NC(C)C)n1
not listed: [18] | [19]
inactive: all other assays above

COP(N)(=O)SC (centres undefined)
not listed: [19]
inactive: all other assays above

CNC(=S)S
not listed: [18] | [19]
inactive: all other assays above

N#CC(CCc1ccc(Cl)cc1)(Cn1cncn1)c1ccccc1 (centres undefined)
inactive: [8] | [9] | [11] | [12] | [14]
active: [1] 90.3 µM | [2] 65.9 µM | [3] 50 µM | [4] 66 µM | [5] 74.2 µM | MYC, MYC (gene 4609) 65.2 µM | [6] 86 µM | [7] 9.92 µM | [10] 71.5 µM | [13] 72.4 µM | [15] 83.6 µM | [16] 77.2 µM | [17] 77 µM

CCOc1cc(Oc2ccc(C(F)(F)F)cc2Cl)ccc1[N+](=O)[O-]
inactive: [1] | [6] | [8] | [9] | [11] | [12] | [14]
active: [2] 34.9 µM | [3] 21.4 µM | [4] 37 µM | [5] 50 µM | MYC, MYC (gene 4609) 28.4 µM | [7] 24.9 µM | [10] 38.6 µM | [13] 21.9 µM | [15] 20.6 µM | [16] 35.3 µM | [17] 15.3 µM

COP(=S)(OC)Oc1nc(Cl)c(Cl)cc1Cl
active: [7] 69 µM
not listed: [8] | [18] | [19]
inactive: all other assays above

COC(=O)C=C(C)OP(=O)(OC)OC
not listed: [8] | [19]
inactive: all other assays above

Oc1ccccc1-c1ccccc1
not listed: [3] | [8] | [18] | [19]
inactive: all other assays above

CS/C(C)=N/OC(=O)N(C)SN(C)C(=O)O/N=C(\C)SC
not listed: [18] | [19]
inactive: all other assays above

CCCCNC(=O)OCC#CI
active: [15] 50 µM | [16] 50 µM
not listed: [8] | [19]
inactive: all other assays above

COc1cnc(OC)n2nc(NS(=O)(=O)c3c(OCC(F)F)cccc3C(F)(F)F)nc12
not listed: [8] | [18]
inactive: all other assays above

CCOC(=O)C(Cl)Cc1cc(-n2nc(C)n(C(F)F)c2=O)c(F)cc1Cl (centres undefined)
not listed: [2] | [18] | [19]
inactive: all other assays above

OC(c1ccc(Cl)cc1)(c1cncnc1)c1ccccc1Cl (centres undefined)
inactive: [1] | [6] | [12] | [14]
active: [2] 85.7 µM | [3] 50 µM | [4] 73.2 µM | [5] 58.9 µM | MYC, MYC (gene 4609) 80.4 µM | [7] 5.86 µM | [9] 66.4 µM | [10] 81.8 µM | [11] 75.9 µM | [13] 44.6 µM | [15] 85.2 µM | [16] 77 µM | [17] 77.5 µM

CCOP(=S)(OCC)SCn1c(=O)oc2cc(Cl)ccc21
not listed: [3] | [8] | [18] | [19]
inactive: all other assays above

CCCCOC(=O)c1ccccc1C(=O)OCCCC
not listed: [18] | [19]
inactive: all other assays above
